LMP1 NFkB inh – EBV LMP1-driven NF-kappaB luciferase reporter inhibitors, primary screen, cell-based, luminescence, single point; LMP1-induced NF-kappaB luciferase reporter cells; inhibition, % at 12.5 µM; 350,000 tested, 0.69% active; AID 504558, 2011; in the data active = inhibition above about 41%
Peg3 prom inh – Peg3 promoter-driven luciferase inhibitors, primary screen, cell-based, HeLa, luciferase luminescence; HeLa PEG-Prom luciferase reporter, overnight; inhibition, % at 20 µM; 360,000 tested, 1.7% active; AID 588405, 2011;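 active = inhibition of at least 50% at 20 µM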
Shn3 inh set2 – reduction of Shn3 3'UTR firefly luciferase signal, primary screen, Schnurri-3 inhibitor project, cell-based, Clone20 osteoblasts, set 2; Clone20 osteoblast Shn3 3'UTR firefly luciferase, 24 h; inhibition, % at 12.5 µM; 360,000 tested, 0.52% active; AID 588674, 2011;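 active = mean inhibition of at least 75% with every replicate also reaching 75%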
TRPM1 prom inh – inhibitors of MITF-dependent TRPM1 promoter reporter, primary screen, cell-based, SK-MEL-5, single point, luciferase. AID 488899, 2010. SK-MEL-5 TRPM1 promoter luciferase, 24 h. 330,000 tested, 0.83% active. inhibition, % at 12.5 µM;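 active = mean inhibition across replicates of 60% or more, whatever share of single replicates reaches that level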
TROY signal inh – inhibitors of TROY-driven NF-kB signaling, primary screen, Q293 LMP1-TROYcd cells, NF-kB luciferase, uHTS. Q293 LMP1-TROYcd NF-kB luciferase reporter, 4 h. 360,000 tested, 0.98% active. inhibition, % at 10 µM;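 active = compounds whose plate-normalised and pattern-corrected inhibition of the luciferase reporter signal at the single screening dose is 50% or more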
TWEAK Fn14 block – inhibitors of TWEAK-Fn14 signaling, primary screen, luciferase reporter cells, uHTS; inhibition, % at 10 µM; AID 1159606, 2016; TWEAK-stimulated Fn14 reporter cells, luciferase luminescence, 8 h; 360,000 tested, 2% active; in the data active = inhibition above about 50%
Large screens that a line does not name were inactive. The list is not random: actives were taken first. Their share in the collection is about 4.1%.

CC1(C)CN2C(c3ccc(Cl)cc3)N2C1 (configuration not stated)	none
CNC(C(=O)c1ccccc1)C(OC(C)=O)c1cccc([N+](=O)[O-])c1 (configuration not stated)	none
C[C@]12CC[C@H](O)C[C@@H]1CC[C@H]1[C@H]3CCC(=O)[C@@]3(C)CC[C@@H]12	none (no result: TRPM1 prom inh)
Oc1cc(Cl)c(Cl)c(Cl)c1	TROY signal inh 55
O=c1[nH]c(=O)n(-c2ccc(Cl)cc2)c(O)c1C=NCCN1CCCCC1	none
CCCCCCn1c(=O)c(C(=O)Nc2cnccn2)c(O)c2ccccc21	TRPM1 prom inh 72.7
N#CC(C#N)=Cc1ccc(-c2ccccc2F)o1	TWEAK Fn14 block 70
C=C1[C@@H](OC(C)=O)[C@]23C[C@@H]1[C@@H](OC(C)=O)CC2[C@]12C4C[C@H]3[C@H]1N(CC)C[C@]4(C)CC[C@@H]2O (some centres not stated)	none (no result: TRPM1 prom inh)
O=C(CCc1ccccc1)N1Cc2cc(-c3ccccc3)ccc2-n2nncc2C1	none (no result: LMP1 NFkB inh, TRPM1 prom inh)
CC(C)C(NC(=O)C(C(C)C)N(C)C)C(=O)N(C)C(C(=O)N1CCCC1C(=O)N1CCCC1C(=O)NCc1ccccc1)C(C)C (configuration not stated)	TRPM1 prom inh 65
CCCCOC(=O)c1ccccc1C(=O)OCc1ccccc1	none
CC(C)(O)/C=C/C(=O)[C@](C)(O)C1[C@H](O)C[C@@]2(C)C3CC=C4C(C[C@H](O)[C@@H](O)C4(C)C)[C@]3(C)C(=O)C[C@]12C (some centres not stated)	Peg3 prom inh 61, TRPM1 prom inh 71, TROY signal inh 56
CC12CN3CC(C)(CN(C1)P3(=O)Oc1ccccc1)C2=O (configuration not stated)	none
CC(N)Cc1c[nH]c2c1ccc1ccccc12 (configuration not stated)	none
CCOC(=O)[C@]12Cc3cc(Cl)ccc3[C@H]1N(C(C)C)C(=O)c1ccccc12	TWEAK Fn14 block 78.3 (no result: LMP1 NFkB inh, Peg3 prom inh, Shn3 inh set2, TRPM1 prom inh)
CC(=Nc1ccccc1N)c1c(O)n(C)c(=O)[nH]c1=O	none
N#CC(C#N)=Cc1ccc(O)c(O)c1	none
O=c1[nH]c(CN2CC=C(c3ccccc3)CC2)nc2cc(C(F)(F)F)ccc12	LMP1 NFkB inh 44
O=C1CCN(C(=O)C(Cl)Cl)N1	none
COC(=O)[C@]12OC[C@]34C([C@@H](O)[C@@H]1O)[C@]1(C)CC(=O)C(O)=C(C)[C@@H]1C[C@H]3OC(=O)[C@H](O)[C@@H]24 (some centres not stated)	TRPM1 prom inh 71, TROY signal inh 79, TWEAK Fn14 block 95
O=[N+]([O-])c1ccc(NCc2ccc(Cl)cc2)c2ccncc12	TWEAK Fn14 block 50.6
N/C(=N\[N+](=O)[O-])N1CCN(C(=O)OC2CCCC2)CC1	none
CC(=O)OCC12CC(OC(=O)CC(C)C)C(C)=CC1OC1C(O)C(OC(C)=O)C2(C)C12CO2 (configuration not stated)	LMP1 NFkB inh 88.4, Peg3 prom inh 96.9, Shn3 inh set2 93.2, TRPM1 prom inh 87.1, TROY signal inh 82.1, TWEAK Fn14 block 92.8
O=C1NC(=O)N(C2CCCCC2)C(=O)C1C1c2ccccc2C(=O)N1Cc1ccccc1 (configuration not stated)	LMP1 NFkB inh 78
CC(=O)O[C@H]1CCC2C3CC[C@H]4[C@@H](O)[C@H](O)CC[C@]4(C)C3CC[C@@]21C (some centres not stated)	Shn3 inh set2 96
Nc1ccc(-c2ccc(N)cc2)cc1	none
O=C1C=C2c3ccccc3CC(C(=O)O)C2CC1 (configuration not stated)	none (no result: LMP1 NFkB inh, TRPM1 prom inh)
Cc1c2ccncc2c(C)c2c1[nH]c1ccccc12	Peg3 prom inh 101.5, TRPM1 prom inh 89.0
C=CCn1c(O)c(C(C)=O)c(=O)[nH]c1=O (tested in a mixture with another compound)	none
CCc1nn(CC(=O)N2CCC3(CC2)OCCO3)c(=O)c2cc3ccccc3n12	none
C/C=C1/CN2C3CC1C(CO)(C(=O)OC)C2Cc1c3n(C)c2ccccc12 (configuration not stated)	none
O=c1[nH]c(=S)n(-c2ccc(Br)cc2)c(O)c1C=Nc1ccc(N2CCOCC2)cc1	none
O=c1c2ccccc2nc(/C=C/c2ccc([N+](=O)[O-])o2)n1-c1ccc(O)cc1	LMP1 NFkB inh 86, Peg3 prom inh 103, Shn3 inh set2 98, TRPM1 prom inh 94, TWEAK Fn14 block 93
COc1ccc(N=Cc2c(O)n(Cc3ccccc3)c(=S)[nH]c2=O)c(OC)c1	Peg3 prom inh 54.2
O=C1NC(=O)N(c2cccc(Br)c2)C(=O)/C1=C/c1ccsc1	none
CC1OC(OC2C=C3CCC4C(CCC5(C)C(c6ccc(=O)oc6)CCC45O)C3(C)CC2)C(O)C(OC2OC(CO)C(O)C(O)C2O)C1O (configuration not stated)	LMP1 NFkB inh 89.2, Peg3 prom inh 97.7, TRPM1 prom inh 71.8, TWEAK Fn14 block 85.8
CC(C)(C)n1cc(C(=O)c2ccc3ccccc3c2O)cn1	TROY signal inh 83, TWEAK Fn14 block 88
O=C(N/N=C/c1c(O)n(C2CCCCC2)c(=S)[nH]c1=O)c1ccccc1	none
COc1ccc(-n2c(O)c(C(C)=NCCc3c[nH]c4ccccc34)c(=O)[nH]c2=O)cc1	none (no result: LMP1 NFkB inh, TRPM1 prom inh)
O=C(C1CC(c2ccccc2O)=NO1)N1CCC2(CC1)OCCO2 (configuration not stated)	none
C[C@]12CCC3C(CC[C@H]4C[C@H](O)CC[C@]34C)C1CCC2=O (some centres not stated)	Shn3 inh set2 86
CC(Oc1ccc(-c2ccccc2)cc1)C(=O)O (configuration not stated)	none
CCOC(=O)[C@]12Cc3cc(OC)ccc3[C@H]1N(C(C)C)C(=O)c1cc(OC)ccc12	TROY signal inh 51.6 (no result: LMP1 NFkB inh, Peg3 prom inh, Shn3 inh set2, TRPM1 prom inh)
C[C@]12CCC3[C@@H](CCC4=CC(=O)CC[C@@]43CO)C1CCC2=O (some centres not stated)	none
Cc1cccc(-n2c(/C=C/c3ccc([N+](=O)[O-])o3)nc3ccccc3c2=O)c1	LMP1 NFkB inh 84, Peg3 prom inh 86, TRPM1 prom inh 86, TWEAK Fn14 block 95
Cc1ccc(C(O)(c2ccc(C)c(C)c2)C2CN3CCC2CC3)cc1C (configuration not stated)	Peg3 prom inh 98.1, TRPM1 prom inh 82.5
COc1ccc(-n2nnnc2C(c2cccc(OC)c2OC)N2CCC(n3c(=O)[nH]c4ccccc43)CC2)cc1 (configuration not stated)	Peg3 prom inh 55.3 (no result: LMP1 NFkB inh, TRPM1 prom inh)
C[C@@H]1CN([C@H](C)CO)C(=O)CCCn2nncc2CO[C@@H]1CN(C)C(=O)Oc1cccc2ccccc12	none (no result: TRPM1 prom inh)
C[C@@H]1O[C@@H](O[C@H]2C[C@@H](O)[C@]3(CO)[C@H]4[C@H](O)C[C@]5(C)[C@@H](C6=CC(=O)OC6)CC[C@]5(O)[C@@H]4CC[C@]3(O)C2)[C@H](O)[C@H](O)[C@H]1O	LMP1 NFkB inh 80.4, Peg3 prom inh 102.5, TRPM1 prom inh 70.0, TWEAK Fn14 block 84.9
Cc1nc2ccccc2c(=O)n1-c1cc([N+](=O)[O-])cc([N+](=O)[O-])c1	none
CCOc1ccc(Cl)cc1CNCCc1ccccc1F	Peg3 prom inh 73.7

High-throughput results: PubChem, several laboratories
